Results as given in PubChem BioAssay (EPA / NIEHS).
Results filed as inconclusive are left out. The source made the active and inactive calls. The calls were made as follows, unless noted: active = hit-call score of the fitted dose curve at least 0.9, where 1 is the maximum; inactive = score below 0.9.

test system: not listed separately; experiment: ATG_VDRE_CIS: Attagene CIS-FACTORIAL HepG2 Assay for human Vitamin D Receptor Element (VDRE) (AID 2282968); conditions: HepG2 VDRE cis-reporter transcription, actives raise or lower the signal
Method in brief: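 Compounds were applied for 24 h to HepG2 cells transfected with promoter-regulated reporter units. Total RNA was reverse-transcribed, and reporter amplicons were fluorescently labelled and sized by capillary electrophoresis.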

Row | Compound | outcome | AC50
1 | O=C1c2ccccc2C(=O)c2cc(S(=O)(=O)O)ccc21 | inactive | 
2 | Cc1c(C(=O)c2c[nH]n(C)c2=O)ccc(S(C)(=O)=O)c1C1=NOCC1 | inactive | 
3 | CCCCCCCCCCCCCc1ccccc1 | inactive | 
4 | CC(C)(CO)C(O)C(=O)NCCCO (stereo unspecified) | inactive | 
5 | CCCSSCCC | inactive | 
6 | Clc1cccnc1 | inactive | 
7 | CC(CC(C)C)=NO | inactive | 
8 | CC(C)(C)N | inactive | 
9 | CCOC(=O)OC(=O)OCC | inactive | 
10 | C=CC(=O)OCC(C)OCC(C)OCC(C)OC(=O)C=C (stereo unspecified) |  | 6.27 µM (active)
11 | CCCCOCCOC(=O)COc1ccc(Cl)cc1Cl | inactive | 
12 | CC1(C)C(=O)N(CO)C(=O)N1CO | inactive | 
13 | C=C[C@@]1(C)CC(=O)[C@]2(O)[C@@]3(C)[C@@H](O)CCC(C)(C)[C@@H]3[C@H](O)[C@H](OC(C)=O)[C@@]2(C)O1 |  | 2.1 µM (active)
14 | CC(=O)OC(C)c1ccccc1 (stereo unspecified) | inactive | 
15 | CCC(C)N (stereo unspecified) | inactive | 
16 | CC1OC(=O)C(C)OC1=O (stereo unspecified) | inactive | 
17 | CC(=O)CCC1=C(C)CCCC1(C)C | inactive | 
18 | Nc1cccc(N)n1 | inactive | 

target: Nuclear receptor subfamily 1 group I member 3 (Homo sapiens) (UniProt Q14994); experiment: ATG_CAR_TRANS: Attagene TRANS-FACTORIAL HepG2 Assay for human Constitutive Androstane Receptor (CAR) (AID 2282969; active = hit-call score of the fitted dose curve at least 0.9, where 1 is the maximum;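 also: activators raise reporter mRNA above DMSO so AC50 marks induction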); conditions: HepG2 Attagene TRANS-FACTORIAL CAR reporter
Method in brief: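 Transiently transfected HepG2, multiplex TRANS reporters (CAR-Gal4 chimera driving GAL4-UAS reporter). 24 h dosing. Readout: reporter transcript by RT-PCR + capillary electrophoresis, fluorescence intensity; positive direction vs DMSO.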

Chain of Nuclear receptor subfamily 1 group I member 3 (Homo sapiens) (Q14994 whole entry, looked up, the tested form may be a part): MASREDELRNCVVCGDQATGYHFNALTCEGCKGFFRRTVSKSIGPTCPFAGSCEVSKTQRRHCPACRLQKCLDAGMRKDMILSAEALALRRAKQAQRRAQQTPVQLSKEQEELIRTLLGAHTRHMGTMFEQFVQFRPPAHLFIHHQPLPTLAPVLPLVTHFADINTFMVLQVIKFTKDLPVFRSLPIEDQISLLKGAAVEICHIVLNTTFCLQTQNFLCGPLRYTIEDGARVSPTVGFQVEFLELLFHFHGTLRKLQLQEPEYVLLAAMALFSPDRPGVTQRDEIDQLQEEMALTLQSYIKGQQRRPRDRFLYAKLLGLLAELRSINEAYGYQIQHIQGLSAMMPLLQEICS

Row | Compound | outcome
19 | CC1=C(O)C(=O)C(C)O1 (stereo unspecified) | inactive
20 | O=C(Oc1ccccc1)c1ccccc1O | inactive
21 | O=C1CCCCCCCCCCC1 | inactive
22 | CC(C)c1ccc2ncccc2c1 | inactive
23 | CCCC1CCCC(=O)O1 (stereo unspecified) | inactive
24 | CCCCC1CCC(=O)O1 (stereo unspecified) | inactive
25 | CC=C(C)C(C)=O | inactive
26 | Cc1noc(NS(=O)(=O)c2ccc(N)cc2)c1C | inactive

target: Estrogen receptor (Homo sapiens) (UniProt P03372); experiment: ATG_ERa_TRANS: Attagene TRANS-FACTORIAL HepG2 Assay for human Estrogen Receptor alpha (ERa) (AID 2282970; active = hit-call score of the fitted dose curve at least 0.9, where 1 is the maximum); conditions: HepG2 Attagene TRANS ERa GAL4 reporter, mRNA
Method in brief: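 Transfected HepG2 cells carrying GAL4-UAS-driven reporter units were dosed for 24 hours. Total RNA was reverse-transcribed, reporter sequences PCR-amplified, FAM-labelled, HpaI-digested and resolved by capillary electrophoresis. Increases over DMSO control defined activity.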

Chain of Estrogen receptor (Homo sapiens) (P03372 whole entry, looked up, the tested form may be a part): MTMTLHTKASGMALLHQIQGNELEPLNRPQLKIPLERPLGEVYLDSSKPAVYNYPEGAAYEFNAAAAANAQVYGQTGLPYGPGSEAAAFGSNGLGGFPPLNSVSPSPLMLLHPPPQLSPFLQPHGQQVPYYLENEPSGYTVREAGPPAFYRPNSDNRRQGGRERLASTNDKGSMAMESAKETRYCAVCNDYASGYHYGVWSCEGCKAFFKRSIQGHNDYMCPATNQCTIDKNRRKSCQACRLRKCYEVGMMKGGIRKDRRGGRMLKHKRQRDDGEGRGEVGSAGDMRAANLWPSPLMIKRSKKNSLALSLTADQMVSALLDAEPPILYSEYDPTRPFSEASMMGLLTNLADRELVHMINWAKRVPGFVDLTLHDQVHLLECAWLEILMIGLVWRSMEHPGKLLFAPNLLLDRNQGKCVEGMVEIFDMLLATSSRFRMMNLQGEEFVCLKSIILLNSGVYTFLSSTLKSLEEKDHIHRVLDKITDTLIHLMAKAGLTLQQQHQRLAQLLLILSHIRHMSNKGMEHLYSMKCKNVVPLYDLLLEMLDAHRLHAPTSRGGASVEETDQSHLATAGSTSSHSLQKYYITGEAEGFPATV

Row | Compound | outcome | AC50
27 | CC1=C(O)C(=O)C(C)O1 (stereo unspecified) | inactive | 
28 | CCCCNS(=O)(=O)c1ccc(C)cc1 | inactive | 
29 | O=C(Oc1ccccc1)c1ccccc1O | inactive | 
30 | O=C(O)c1cc(O)c2ccccc2c1O | inactive | 
31 | O=C1CCCCCCCCCCC1 |  | 21.2 µM (active)
32 | C=CCCCCCCCCOC(C)=O | inactive | 
33 | Cc1ccc(C)c(OCCCC(C)(C)C(=O)O)c1 |  | 20.2 µM (active)
34 | CC(C)c1ccc2ncccc2c1 | inactive | 
35 | CC1(C)CCC[C@]2(C)[C@H]3CC(=O)O[C@]3(C)CC[C@@H]12 |  | 2.7 µM (active)
36 | N=C1C=CC(=C(c2ccc(N)cc2)c2ccc(N)cc2)C=C1 | inactive | 
37 | O=C(Cl)c1c(Cl)c(Cl)c(C(=O)Cl)c(Cl)c1Cl | inactive | 
38 | CCCC1CCCC(=O)O1 (stereo unspecified) | inactive | 
39 | COc1ccc(C(=O)c2ccccc2)c(O)c1 |  | 6.43 µM (active)
40 | O=C(Oc1ccccc1)c1ccccc1C(=O)Oc1ccccc1 | inactive | 
41 | O=C(OCc1ccccc1)c1ccc(O)cc1 |  | 26.7 µM (active)
42 | CC(=O)OC/C=C(/C)CCC=C(C)C | inactive | 

target: Steroid hormone receptor ERR1 (Homo sapiens) (UniProt P11474); experiment: ATG_ERRa_TRANS: Attagene TRANS-FACTORIAL HepG2 Assay for human Estrogen-Related Receptor alpha (ERRa) (AID 2282971; active = hit-call score of the fitted dose curve at least 0.9, where 1 is the maximum); conditions: HepG2 Attagene TRANS reporter, ERRa transactivation
Method in brief: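 HepG2 cells were transiently transfected with multiple GAL4-UAS reporter units, then dosed with compound for 24 h. Total RNA was reverse-transcribed, reporter cDNA PCR-amplified and fluorescently labelled, and fragments resolved by capillary electrophoresis; induction was compared with DMSO.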

Chain of Steroid hormone receptor ERR1 (Homo sapiens) (P11474 whole entry, looked up, the tested form may be a part): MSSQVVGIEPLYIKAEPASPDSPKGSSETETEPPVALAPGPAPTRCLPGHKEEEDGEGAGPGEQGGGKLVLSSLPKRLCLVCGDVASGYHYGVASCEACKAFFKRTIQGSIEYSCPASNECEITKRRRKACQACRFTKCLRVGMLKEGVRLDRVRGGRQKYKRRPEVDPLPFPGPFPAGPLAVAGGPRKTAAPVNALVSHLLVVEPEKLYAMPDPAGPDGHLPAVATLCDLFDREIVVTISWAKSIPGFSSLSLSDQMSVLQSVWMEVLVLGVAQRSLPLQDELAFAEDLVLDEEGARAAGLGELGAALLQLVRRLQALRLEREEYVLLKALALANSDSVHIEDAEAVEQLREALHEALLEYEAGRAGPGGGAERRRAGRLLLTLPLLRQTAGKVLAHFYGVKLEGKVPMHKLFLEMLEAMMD

Row | Compound | outcome
43 | O=C(O)c1cc(O)c2ccccc2c1O | inactive
44 | C=CCCCCCCCCOC(C)=O | inactive
45 | CC(C)c1ccc2ncccc2c1 | inactive
46 | O=C(Cl)c1c(Cl)c(Cl)c(C(=O)Cl)c(Cl)c1Cl | inactive
47 | CCCCC1CCC(=O)O1 (stereo unspecified) | inactive

target: X-box-binding protein 1 (Homo sapiens) (UniProt P17861); experiment: ATG_Xbp1_CIS: Attagene CIS-FACTORIAL HepG2 Assay for human X-box Binding Protein 1 (XBP1) (AID 2282972); conditions: HepG2 XBP1 cis-element reporter, Attagene multiplex; actives raise or lower the signal
Method in brief: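 Changes in reporter transcript abundance, read by RT-PCR and capillary electrophoresis, reflect endogenous transcription factor activity. Transfected HepG2 cells received compound for 24 hours; DMSO defined baseline for bidirectional analysis.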

Chain of X-box-binding protein 1 (Homo sapiens) (P17861 whole entry, looked up): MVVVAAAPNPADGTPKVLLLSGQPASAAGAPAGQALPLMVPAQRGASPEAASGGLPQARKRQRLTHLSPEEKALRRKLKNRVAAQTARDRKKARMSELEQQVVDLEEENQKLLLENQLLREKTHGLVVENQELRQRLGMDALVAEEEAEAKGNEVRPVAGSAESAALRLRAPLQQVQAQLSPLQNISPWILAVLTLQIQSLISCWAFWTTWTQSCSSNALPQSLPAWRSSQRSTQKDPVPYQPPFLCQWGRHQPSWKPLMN

Row | Compound | outcome | AC50
48 | CC1=C(O)C(=O)C(C)O1 (stereo unspecified) | inactive | 
49 | CCCCNS(=O)(=O)c1ccc(C)cc1 | inactive | 
50 | O=C(Oc1ccccc1)c1ccccc1O | inactive | 
51 | O=C1c2ccccc2C(=O)c2cc(S(=O)(=O)O)ccc21 | inactive | 
52 | O=C(O)c1cc(O)c2ccccc2c1O | inactive | 
53 | Cc1c(C(=O)c2c[nH]n(C)c2=O)ccc(S(C)(=O)=O)c1C1=NOCC1 | inactive | 
54 | O=C1CCCCCCCCCCC1 | inactive | 
55 | C=CCCCCCCCCOC(C)=O | inactive | 
56 | Cc1ccc(C)c(OCCCC(C)(C)C(=O)O)c1 | inactive | 
57 | CC(C)(CO)C(O)C(=O)NCCCO (stereo unspecified) | inactive | 
58 | CCCSSCCC | inactive | 
59 | Clc1cccnc1 | inactive | 
60 | CC(C)c1ccc2ncccc2c1 | inactive | 
61 | CC1(C)CCC[C@]2(C)[C@H]3CC(=O)O[C@]3(C)CC[C@@H]12 | inactive | 
62 | N=C1C=CC(=C(c2ccc(N)cc2)c2ccc(N)cc2)C=C1 |  | 25.3 µM (active)
63 | CC(CC(C)C)=NO | inactive | 

Row | Compound | outcome | AC50
64 | O=C(Cl)c1c(Cl)c(Cl)c(C(=O)Cl)c(Cl)c1Cl | inactive | 
65 | CCOC(=O)OC(=O)OCC | inactive | 
66 | CCCC1CCCC(=O)O1 (stereo unspecified) | inactive | 
67 | COc1ccc(C(=O)c2ccccc2)c(O)c1 | inactive | 
68 | C=CC(=O)OCC(C)OCC(C)OCC(C)OC(=O)C=C (stereo unspecified) | inactive | 
69 | O=C(Oc1ccccc1)c1ccccc1C(=O)Oc1ccccc1 | inactive | 
70 | CC1(C)C(=O)N(CO)C(=O)N1CO | inactive | 
71 | O=C(OCc1ccccc1)c1ccc(O)cc1 |  | 147 µM (active)
72 | CC(=O)OC(C)c1ccccc1 (stereo unspecified) | inactive | 
73 | CCC(C)N (stereo unspecified) | inactive | 
74 | CC1OC(=O)C(C)OC1=O (stereo unspecified) | inactive | 
75 | CC(=O)OC/C=C(/C)CCC=C(C)C | inactive | 
76 | CC=C(C)C(C)=O | inactive | 
77 | CC(=O)CCC1=C(C)CCCC1(C)C | inactive | 
78 | Nc1cccc(N)n1 | inactive | 
79 | Cc1noc(NS(=O)(=O)c2ccc(N)cc2)c1C | inactive | 

test system: not listed separately; experiment: ATG_M_19_TRANS: Attagene TRANS-FACTORIAL HepG2 Assay for M19 Transcription Factor (Internal Marker) (AID 2282974; active = hit-call score of the fitted dose curve at least 0.9, where 1 is the maximum); conditions: HepG2 Attagene TRANS-FACTORIAL M19 internal marker reporter
Method in brief: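 Transfected HepG2 (GAL4-UAS MRTUs), 24 h compound, TriZol RNA, DNase-treated RT, reporter PCR, FAM label, HpaI digest, CE fluorescence; gain vs DMSO.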

Row | Compound | outcome
80 | CCCCNS(=O)(=O)c1ccc(C)cc1 | inactive
81 | O=C1c2ccccc2C(=O)c2cc(S(=O)(=O)O)ccc21 | inactive
82 | Cc1c(C(=O)c2c[nH]n(C)c2=O)ccc(S(C)(=O)=O)c1C1=NOCC1 | inactive
83 | C=CCCCCCCCCOC(C)=O | inactive
84 | Clc1cccnc1 | inactive
85 | CC1(C)CCC[C@]2(C)[C@H]3CC(=O)O[C@]3(C)CC[C@@H]12 | inactive
86 | N=C1C=CC(=C(c2ccc(N)cc2)c2ccc(N)cc2)C=C1 | inactive
87 | CC(C)(C)N | inactive
88 | CCCC1CCCC(=O)O1 (stereo unspecified) | inactive
89 | COc1ccc(C(=O)c2ccccc2)c(O)c1 | inactive
90 | CCCCOCCOC(=O)COc1ccc(Cl)cc1Cl | inactive
91 | O=C(Oc1ccccc1)c1ccccc1C(=O)Oc1ccccc1 | inactive
92 | O=C(OCc1ccccc1)c1ccc(O)cc1 | inactive
93 | CC(=O)OC/C=C(/C)CCC=C(C)C | inactive
94 | CCCCC1CCC(=O)O1 (stereo unspecified) | inactive
95 | CC(=O)CCC1=C(C)CCCC1(C)C | inactive
96 | Nc1cccc(N)n1 | inactive
